Assay results taken from the supplement of paper PMC10681739.

What was measured:
ETS1 [1] = target: T1, ETS1 (UniProt P14921); assay: ETS1 binding intensity (PBM fluorescence), ETS1 alone (arbitrary fluorescence units); higher = stronger binding; settings: ETS1 concentration 1 nM; RUNX1 concentration 0 nM
T1 sequence: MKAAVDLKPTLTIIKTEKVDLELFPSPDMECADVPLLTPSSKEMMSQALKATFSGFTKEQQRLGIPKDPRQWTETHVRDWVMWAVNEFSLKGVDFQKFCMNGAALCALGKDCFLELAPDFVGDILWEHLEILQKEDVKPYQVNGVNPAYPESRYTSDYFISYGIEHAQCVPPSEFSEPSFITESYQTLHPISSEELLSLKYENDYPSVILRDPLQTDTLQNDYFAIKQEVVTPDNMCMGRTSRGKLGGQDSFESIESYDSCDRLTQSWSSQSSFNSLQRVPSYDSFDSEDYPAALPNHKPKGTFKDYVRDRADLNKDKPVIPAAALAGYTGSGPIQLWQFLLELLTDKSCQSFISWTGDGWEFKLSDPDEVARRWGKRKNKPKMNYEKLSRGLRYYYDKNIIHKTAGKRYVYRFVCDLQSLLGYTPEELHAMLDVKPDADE

RUNX1 [2] = target: RUNX1 (UniProt Q01196); assay: RUNX1 binding intensity (PBM fluorescence), RUNX1 alone (arbitrary fluorescence units); higher = stronger binding; settings: RUNX1 concentration 2 nM; ETS1 concentration 0 nM
Chain of RUNX1 (Q01196 whole entry): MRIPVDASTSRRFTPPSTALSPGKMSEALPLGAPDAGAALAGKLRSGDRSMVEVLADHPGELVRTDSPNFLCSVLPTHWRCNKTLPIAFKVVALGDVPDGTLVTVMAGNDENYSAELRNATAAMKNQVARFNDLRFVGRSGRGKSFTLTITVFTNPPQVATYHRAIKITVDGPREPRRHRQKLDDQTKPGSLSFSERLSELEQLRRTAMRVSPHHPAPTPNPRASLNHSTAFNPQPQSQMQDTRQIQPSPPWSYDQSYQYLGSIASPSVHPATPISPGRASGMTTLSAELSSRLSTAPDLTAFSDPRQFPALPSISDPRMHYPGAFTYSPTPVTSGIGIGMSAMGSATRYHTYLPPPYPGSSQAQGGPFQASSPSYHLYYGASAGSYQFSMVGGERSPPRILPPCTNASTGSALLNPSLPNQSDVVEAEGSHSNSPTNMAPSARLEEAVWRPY
Procedure: (§1)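 Cooperative gcPBM on 36-bp genomic probes with neighbouring ETS1 and RUNX1 sites. Recombinant human RUNX1 (2 nM) was incubated alone or with ETS1 (25 nM) and detected with anti-RUNX1 antibody plus Alexa488 secondary. Values are medians over 4 replicate spots; the RUNX1+ETS1 data were normalised to the RUNX1-only data. The probes sit in constant array flanks that are not printed.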

ETS1 [3] = target: T1, ETS1; assay: ETS1 binding intensity (PBM fluorescence) in presence of RUNX1, normalised to ETS1-only experiment (arbitrary fluorescence units); higher = stronger binding; settings: ETS1 concentration 1 nM; RUNX1 concentration 25 nM
RUNX1 [4] = target: RUNX1 (UniProt Q01196); assay: RUNX1 binding intensity (PBM fluorescence) in presence of ETS1, normalised to RUNX1-only experiment (arbitrary fluorescence units); higher = stronger binding; settings: RUNX1 concentration 2 nM; ETS1 concentration 25 nM
Procedure: as §1
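Throughout, for RUNX1 binding intensity (PBM fluorescence) in presence of ETS1, normalised to RUNX1-only experiment: Full-length recombinant human ETS1 or RUNX1 bound to double-stranded 36-bp genomic probes on microarrays, detected by protein-specific primary antibody and Alexa488 secondary, spot fluorescence as median of four replicate spots.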
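Throughout, for RUNX1 binding intensity (PBM fluorescence), RUNX1 alone: Full-length recombinant human RUNX1 bound to double-stranded 36-bp genomic probes on a high-density microarray, scored as Alexa488 fluorescence per spot via anti-RUNX1 antibody, median of four replicate spots.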

Sequence	ETS1 binding intensity (ETS1 [1])	RUNX1 binding intensity (RUNX1 [2])	ETS1 binding intensity (ETS1 [3])	RUNX1 binding intensity (RUNX1 [4])
CGGGCTGGGAGGAAGTGATGGCTGACCACAGAGGAG	1130	1000	4610	1570
TAGACTAACAGGGGAGGAAGTGGGTTGCAAGCCGTG	2030	683	2740	868
TCAATAAGACAGGATGTTCTCCAACCGCATTAAGCT	3270	854	22100	2910
CTTCTTTCCAGAGGATGTGGCTTCAGCGGGAGAGCT	1250	817	1830	1030
TTGACTCGGGAATGTCCGGTCGTGGTAAGCAGGGTG	770	683	858	999
TGGGGCTCTTCCTGCTTATGTGACCACAGCACCTTG	402	936	679	1760
CCAACAGTACCCTTCCTCCCTTAACCACAAGACTGA	445	5500	2090	6290
GAAACAATTTCCTGTACCTCTGTGGTAAAAATGATA	1040	945	1650	2610
AATATACGGTGAGGATGTGGGCAAAAAACAAAGAGG	1060	809	1270	965
CTGGGCTCGCCAGGCGGAAGTGGTTGGAGACTGCGT	6330	668	9090	1510
CACCCTCAACTTCCTGACCCATAAACCACAAGCTAT	468	6110	1810	13100
GCCACCTCTTCCTGTGTTGCAAACCACAGGTCCACC	805	1600	1320	5050
TGTAAGTCACTTCCTGTCGTGGTCAGGTCTCCTCTC	8260	873	7730	2370
GGCCGACGGGAAGTGTAGTCCGGCCTGCGGTCCGGG	801	704	1910	1050
AGTCCACACTACAGGAAACCACAGGCCTGAGCCCCA	1580	2870	3180	3440
GAACCACTTCCCTGAAACCATTTACCACATAAATCT	383	1510	904	2470
GGGCGGGTCAGCGGAAGTGAGGGCGGTTGAGGCTGG	4740	742	4550	1320
GAGAACTTCCGGTGCGCTCCCCGGGACTGCGGTCCC	3420	729	4920	2780
TGCTTCCCTTCCGTTCCGACAGCGAAAACCGCTGCC	532	998	783	2030
TTCTATCCTGCCTTGCATGTCTTTAACCACACTGAG	396	1800	489	1720
TTAGCACATCCTGGGTACACAGACCACAGCCTCCTC	367	972	475	2140

Sequence	ETS1 binding intensity (ETS1 [1])	RUNX1 binding intensity (RUNX1 [2])	ETS1 binding intensity (ETS1 [3])	RUNX1 binding intensity (RUNX1 [4])
CACCTAAAGCCATTGGGATGTGGTTTCTCTTTTTCA	388	1040	894	1010
GCGCTACAGGAACTTCCTGCGCGGTTGCTGTCGTTG	1360	702	1570	1180
TCTCTTCCTGTGATGGAAATACATTGAGGTTTGCGA	523	787	743	1740
TATATGCACAGGAAGTCCCTTACAACCCACTCTGTT	3900	869	3840	1130
AATCCACCGGAAACACTTAGACGCCGCAACCCCAGT	3660	895	5740	1590
AAACAGGAAATCACAGCAGCGTTGCGGAGTGGAGCA	1100	754	1110	883
GTTCAGCGGACGGCTTCCTGCGGCTTGCTGGGGCCG	361	724	462	1000
TAGCATGTGAGCTTCCTGTGGGTTTGTGCAGCCCCA	616	708	654	1440
AGGAGCCGGAAGTCCCGCCCACGCACCCCCCGCAGG	5260	857	8270	1770
CACCCATAGCACCCCGGAAACCACCTCCACCACCTG	1890	1390	2240	2020
GGGCGGGTGAGACCAGGATGTGGGTTCCCCCACCTT	1880	775	3540	1120
AGTCAGCAGAGAGGAAGTGGTTAGTCCTGCCTTGAA	2240	742	4900	1870
GGGGCGGCTTCCGGCGGCGTGACCTGACCGCAAGAG	995	2950	4920	9110
GCCACTTCCTGGAAAACAGTAATTACCACACGTCTC	464	1100	546	2160
GTGGCGGGGCGGAAGTTCACATGTGTGGTATGTAGA	2720	940	5000	1430
GGGGAAAGGAAGAGGAAACCGCGAGTGCAAAGGCCC	679	1140	1580	2330
TCCCTTACCTTCCTGCTGCCACCAAACCACCAAACC	460	2510	1040	3260
CTGCTGACCAAAACAGGATGTGGTCTACACAAAGTG	10300	800	36600	3500
ACTGAAAACAGCACAGGATGTGGTCTGCCAGGTGCC	4270	752	10100	1440
AAACCAGAGAGGAAGTGGCACCACATGGCCAGACTG	2030	755	2150	1140
GGAGCAAGGATGACAGGATGTGGCTTAGGGGGAGGC	5020	708	7820	1000

Sequence	ETS1 binding intensity (ETS1 [1])	RUNX1 binding intensity (RUNX1 [2])	ETS1 binding intensity (ETS1 [3])	RUNX1 binding intensity (RUNX1 [4])
GTTCTCCACATCCTGTTCCGTAGCTGTGGTGCACCG	1600	3060	1780	8880
TACTAGTTTGGGGCATCCTGTGGTATAGGGGAAGCA	4100	797	4560	1080
CGGTTCCGGCGCCTGAAGTTTTAGCTGCGGTGGCGG	347	794	676	1720
CAAGAGCCGGAAGTCCCTTGTGCCGCAGTCCTTCCC	5720	800	6680	1510
GCCGTGGGTACGACCGGAAGCCGCAGGTGGGTGAAG	18000	772	35000	1540
ACCTTCTGTTCCCTTCCTCAGACCGCAGGCGAGATG	367	1620	835	2230
GCAACGGAGTCCGGAAGAACCACAGAGACGCGGCTC	789	730	694	858
CCCTCACCCCAGCTTTCCTGTGGTTAACCAAACCCC	518	7290	822	9960
TCTGGGGGAGGGGAAGGATGTGGTTTGCAGAGCGGA	873	1020	5630	1470
ACCCCAAGCCCAGGATGTGGTTTGGCCACTATTGAG	727	859	4450	2030
TACTTCTTCCTGGCAGAGACCGGGAGTGCGGTCCGC	471	745	588	920
AACAAACCGGATGGGGTTGCCACCCGCAATCTTGTC	2030	826	5130	2140
ACACCGGAAGCCCAACAGCATGCCGAGTAACCACCC	1120	864	1170	1310
CTGCAGATGCATTTCCTTTTTGTGGTAGCAAGCGTG	570	805	932	1470
TACAGCCAGGAAATGGGGAGGGTGCTGCGGGCGGCA	858	742	1680	917
GACTCCCTCAGCGGATGCGGGTGCTGCTGCTGCTGC	1290	743	1400	1250
AAATCACATACCCGGAAACCACATGCACAGAAGTGG	1480	1090	3060	2090
GGACCGGAAGTAGGTTTCTACCCGACCGCATTTTAC	12100	889	43900	2740
CGTCACTTCCCACGCGACTGCCTGCGGGAAACATGG	550	1150	704	1680
AACACCTCACACTTCCTGCCCACAAGATAAGAGCCT	895	1660	1910	3120
CCCAAGCTACGGAAGTTAAACCTCAAACATGAAATC	1110	1040	1420	1410

Sequence	ETS1 binding intensity (ETS1 [1])	RUNX1 binding intensity (RUNX1 [2])	ETS1 binding intensity (ETS1 [3])	RUNX1 binding intensity (RUNX1 [4])
CAGATTCCCGGAAAGGGGGACATGTAGCCGCAAAAG	509	815	1990	1040
ACAACTTCCTGTGGGATTTTTGGTGTCTGCGGCTCA	818	811	858	2810
AGATGCAAACACAGGAAACTTGTGGTCTATGCTGCT	1800	803	7450	1160
TTCAGTCCTGGTTTCCTGTGGTTCTAGGATCTTTAT	903	828	957	1440
CTTCTGAGAGGAGGATGTGGTCAGATACCTACAAAT	1030	854	7800	1650
GGGGACCGGAAAGGGAGGGGTGGGCCGCAGGCGCCG	786	766	680	1150
GCTGCTTCCGGCCGCTGGTCGCAGGGCTGCGGGACT	865	677	1000	1760
CCTCTTGGTTTCCTGTCCCTCACCACAAGAAGCAGT	625	1540	1520	4520
AATGCCGGATATTGGTTCTGGTAAGCCACAAAAAAG	1720	836	4090	1390
TTGGCTTTGTGTTTCCGCGGTGTTGGTAGAGTCTCG	418	875	482	980
TCCTTTTCCGGTGGCGGCGCCGCGCGGTGAGGTTGT	754	731	615	1880
TCCCTCCTTCCGCTCTGGTTTTGTGGTTGCTTGCTG	902	1490	1620	3330
GCCATTAAAGCAGCTTCCTGTGGGCGCGGCGCAGGA	888	753	867	1010
ACAGGAAGTGTCTCTATAGAAACCAAACCACAGAAA	1270	935	7500	949
GAGCCCAACCGGCATCCGTCGCGGTTGGACGTGGGC	343	761	490	1070
CTGCCTGGCACAGGATGTGGTCATTTGTGCTGAGGA	5880	730	17900	4420
TCTCCCGGAACTGCTCCTTCACCATGATGACCGCTG	590	966	542	1090
CTGTTTCCTGCCTTTGCTGTCTGTGACCGCATCAGT	478	1310	1490	2840
AAGTGGAGAGCGGAAGTGAGCTGTGGGTGACTGCAG	6780	759	8400	1240
GCCCACCCGCTTCCGGTTGTGGGCCCCGCCCGCCGA	5540	801	7350	7040
